# Experimental data as given in PMC7862700, “An all-to-all approach to the identification of sequence-specific readers for epigenetic DNA modifications on cytosine”.
# Experiments:
# Experiment in all cases: DAPPL (digital affinity profiling via proximity ligation, sequencing); 10 mM Tris-HCl pH 7.5, 50 mM NaCl, 1 mM DTT, 4% glycerol, room temperature, 30 min; GST-TFs on glutathione beads, 16-mer random dsDNA library, 0.1% formaldehyde crosslink after washing; high values mean tight binding
# [1] = target: T1, FEV (Homo sapiens, UniProt Q99581 1-238); details: protein: recombinant; tags: N-terminal GST; dsDNA, one strand shown
# T1 sequence: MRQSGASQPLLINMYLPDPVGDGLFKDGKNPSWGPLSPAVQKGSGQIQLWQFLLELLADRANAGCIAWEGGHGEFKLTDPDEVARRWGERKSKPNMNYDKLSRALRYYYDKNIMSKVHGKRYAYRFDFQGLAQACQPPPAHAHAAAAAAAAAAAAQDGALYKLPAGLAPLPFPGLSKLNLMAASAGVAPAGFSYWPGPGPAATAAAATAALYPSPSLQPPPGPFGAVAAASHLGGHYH
# In short: (§1)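 Human transcription factors fused to GST were expressed in yeast, captured on glutathione beads, given DNA barcodes and pooled with a GST-only negative control. Pools were incubated with 200 nmole of a 16-mer random double-stranded DNA library in Tris/NaCl/DTT/glycerol buffer at room temperature for 30 min. They were then washed, crosslinked with 0.1% formaldehyde, proximity-ligated (BsaI/T4 ligase, 1 h, 37 °C), PCR-amplified and sequenced on an Illumina NextSeq500. Binding signal is each 6-mer's read frequency for a factor divided by its frequency for the GST control.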
# [2] = target: ETV5 (Homo sapiens, UniProt P41161 1-510); details: protein: recombinant; tags: N-terminal GST; dsDNA, one strand shown
# In short: as §1
# [3] = target: HSF1 (Homo sapiens, UniProt Q00613 1-529); details: protein: recombinant; tags: N-terminal GST; chain copies: 3; dsDNA, one strand shown
# In short: as §1
# [4] = target: T2, SPIC (Homo sapiens, UniProt Q8N5J4 1-248); details: protein: recombinant; tags: N-terminal GST; dsDNA, one strand shown
# T2 sequence: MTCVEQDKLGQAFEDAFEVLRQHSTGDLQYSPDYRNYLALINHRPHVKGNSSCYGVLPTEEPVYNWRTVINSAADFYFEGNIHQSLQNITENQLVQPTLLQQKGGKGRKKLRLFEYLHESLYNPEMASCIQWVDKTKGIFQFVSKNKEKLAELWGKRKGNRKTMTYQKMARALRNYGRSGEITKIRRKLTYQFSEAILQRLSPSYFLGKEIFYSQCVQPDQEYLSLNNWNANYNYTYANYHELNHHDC
# In short: as §1
# [5] = target: ELF4 (Homo sapiens, UniProt Q99607 1-663); details: protein: recombinant; tags: N-terminal GST; dsDNA, one strand shown
# In short: as §1
# [6] = target: T3, ELK4 (Homo sapiens, UniProt P28324-2 1-405); details: protein: recombinant; tags: N-terminal GST; dsDNA, one strand shown
# T3 sequence: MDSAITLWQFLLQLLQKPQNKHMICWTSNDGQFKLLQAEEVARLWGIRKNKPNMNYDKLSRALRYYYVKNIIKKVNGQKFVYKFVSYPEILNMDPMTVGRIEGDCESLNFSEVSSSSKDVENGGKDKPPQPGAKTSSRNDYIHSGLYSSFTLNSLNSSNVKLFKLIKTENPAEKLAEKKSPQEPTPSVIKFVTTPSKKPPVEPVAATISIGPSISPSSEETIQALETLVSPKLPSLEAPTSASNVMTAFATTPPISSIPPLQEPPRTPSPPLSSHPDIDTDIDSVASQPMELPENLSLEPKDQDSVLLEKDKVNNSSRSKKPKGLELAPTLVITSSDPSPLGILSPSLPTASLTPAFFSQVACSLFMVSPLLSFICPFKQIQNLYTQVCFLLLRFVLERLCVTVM
# In short: as §1
# [7] = target: T4, ETV2 (Homo sapiens, UniProt O00321 1-342); details: protein: recombinant; tags: N-terminal GST; dsDNA, one strand shown
# T4 sequence: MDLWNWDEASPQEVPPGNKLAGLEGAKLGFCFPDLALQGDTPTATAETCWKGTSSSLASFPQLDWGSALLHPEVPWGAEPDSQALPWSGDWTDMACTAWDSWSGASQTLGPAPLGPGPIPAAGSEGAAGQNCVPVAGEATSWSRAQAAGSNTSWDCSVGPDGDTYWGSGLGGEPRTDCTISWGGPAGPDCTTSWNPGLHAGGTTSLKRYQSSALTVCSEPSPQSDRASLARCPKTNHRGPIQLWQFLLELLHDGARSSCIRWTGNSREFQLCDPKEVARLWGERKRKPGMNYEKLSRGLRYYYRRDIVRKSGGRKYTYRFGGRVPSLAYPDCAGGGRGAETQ
# In short: as §1
# [8] = target: T5, ELF3 (Homo sapiens, UniProt P78545 1-371); details: protein: recombinant; tags: N-terminal GST; dsDNA, one strand shown
# T5 sequence: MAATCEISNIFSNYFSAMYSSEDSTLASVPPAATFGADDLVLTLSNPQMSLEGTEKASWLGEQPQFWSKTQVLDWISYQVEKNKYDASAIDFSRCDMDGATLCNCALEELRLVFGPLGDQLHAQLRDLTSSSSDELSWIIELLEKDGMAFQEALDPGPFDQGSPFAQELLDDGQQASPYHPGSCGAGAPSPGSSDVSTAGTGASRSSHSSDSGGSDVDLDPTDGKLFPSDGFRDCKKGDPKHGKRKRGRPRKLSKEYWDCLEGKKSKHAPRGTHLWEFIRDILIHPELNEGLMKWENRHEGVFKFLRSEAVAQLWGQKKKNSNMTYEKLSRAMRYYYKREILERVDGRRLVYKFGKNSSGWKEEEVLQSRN
# In short: as §1
# [9] = target: CRX (Homo sapiens, UniProt O43186 1-299); details: protein: recombinant; tags: N-terminal GST; dsDNA, one strand shown
# In short: as §1
# [10] = target: ETV1 (Homo sapiens, UniProt P50549 1-477); details: protein: recombinant; tags: N-terminal GST; dsDNA, one strand shown
# In short: as §1
# [11] = target: T6, ERF (Homo sapiens, UniProt P50548 1-548); details: protein: recombinant; tags: N-terminal GST; dsDNA, one strand shown
# T6 sequence: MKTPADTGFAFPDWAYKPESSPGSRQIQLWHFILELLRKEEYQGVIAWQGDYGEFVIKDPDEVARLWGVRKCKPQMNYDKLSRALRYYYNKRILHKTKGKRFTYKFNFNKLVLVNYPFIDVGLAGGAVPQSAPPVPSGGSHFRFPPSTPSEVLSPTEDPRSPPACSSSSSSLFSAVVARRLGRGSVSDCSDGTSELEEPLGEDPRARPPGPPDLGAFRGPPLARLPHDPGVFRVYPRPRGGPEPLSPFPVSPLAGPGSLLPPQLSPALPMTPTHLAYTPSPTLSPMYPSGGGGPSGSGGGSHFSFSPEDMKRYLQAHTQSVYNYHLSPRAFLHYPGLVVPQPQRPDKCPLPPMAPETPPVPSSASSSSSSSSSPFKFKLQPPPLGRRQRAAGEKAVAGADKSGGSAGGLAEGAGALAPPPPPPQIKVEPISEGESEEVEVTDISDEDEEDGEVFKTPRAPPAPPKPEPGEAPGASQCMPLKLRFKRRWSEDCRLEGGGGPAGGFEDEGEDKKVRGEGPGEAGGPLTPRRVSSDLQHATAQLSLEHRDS
# In short: as §1
# [12] = target: T7, ETV3L (Homo sapiens, UniProt Q6ZN32 1-361); details: protein: recombinant; tags: N-terminal GST; dsDNA, one strand shown
# T7 sequence: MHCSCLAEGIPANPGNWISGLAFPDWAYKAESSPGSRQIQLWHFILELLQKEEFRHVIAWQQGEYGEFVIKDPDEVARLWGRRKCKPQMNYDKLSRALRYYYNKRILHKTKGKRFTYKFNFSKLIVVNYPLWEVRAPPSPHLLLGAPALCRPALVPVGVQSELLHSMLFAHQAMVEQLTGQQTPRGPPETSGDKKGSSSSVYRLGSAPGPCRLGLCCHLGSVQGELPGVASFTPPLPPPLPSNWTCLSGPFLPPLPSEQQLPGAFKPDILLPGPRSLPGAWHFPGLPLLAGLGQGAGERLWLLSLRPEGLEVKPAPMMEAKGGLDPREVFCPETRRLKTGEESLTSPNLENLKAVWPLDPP
# In short: as §1
# [13] = target: T8, ETS2 (Homo sapiens, UniProt P15036 1-469); details: protein: recombinant; tags: N-terminal GST; dsDNA, one strand shown
# T8 sequence: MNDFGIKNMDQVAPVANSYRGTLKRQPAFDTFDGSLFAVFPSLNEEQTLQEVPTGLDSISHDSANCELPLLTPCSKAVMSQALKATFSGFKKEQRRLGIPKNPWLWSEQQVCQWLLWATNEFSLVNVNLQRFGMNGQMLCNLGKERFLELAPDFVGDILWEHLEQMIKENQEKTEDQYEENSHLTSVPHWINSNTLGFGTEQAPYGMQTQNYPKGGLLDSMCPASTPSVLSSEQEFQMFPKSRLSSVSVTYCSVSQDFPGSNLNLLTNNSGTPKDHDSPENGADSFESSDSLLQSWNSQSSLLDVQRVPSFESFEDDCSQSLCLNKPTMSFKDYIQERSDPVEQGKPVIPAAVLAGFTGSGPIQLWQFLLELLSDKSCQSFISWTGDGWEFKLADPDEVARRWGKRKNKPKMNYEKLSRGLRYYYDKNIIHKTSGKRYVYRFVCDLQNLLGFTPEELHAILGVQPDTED
# In short: as §1
# [14] = target: T9, SPDEF (Homo sapiens, UniProt O95238 1-335); details: protein: recombinant; tags: N-terminal GST; dsDNA, one strand shown
# T9 sequence: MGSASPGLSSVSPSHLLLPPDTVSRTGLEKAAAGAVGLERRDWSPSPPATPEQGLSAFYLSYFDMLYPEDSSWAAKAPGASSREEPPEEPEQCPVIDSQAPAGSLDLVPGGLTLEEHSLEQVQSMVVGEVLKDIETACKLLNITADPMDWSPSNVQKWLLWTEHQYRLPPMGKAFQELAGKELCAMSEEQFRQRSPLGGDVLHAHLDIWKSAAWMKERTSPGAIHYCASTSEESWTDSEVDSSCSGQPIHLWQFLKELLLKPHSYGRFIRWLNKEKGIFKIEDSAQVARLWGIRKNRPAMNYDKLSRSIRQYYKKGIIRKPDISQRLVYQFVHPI
# In short: as §1
# [15] = target: T10, ETV7 (Homo sapiens, UniProt Q9Y603 1-341); details: protein: recombinant; tags: N-terminal GST; dsDNA, one strand shown
# T10 sequence: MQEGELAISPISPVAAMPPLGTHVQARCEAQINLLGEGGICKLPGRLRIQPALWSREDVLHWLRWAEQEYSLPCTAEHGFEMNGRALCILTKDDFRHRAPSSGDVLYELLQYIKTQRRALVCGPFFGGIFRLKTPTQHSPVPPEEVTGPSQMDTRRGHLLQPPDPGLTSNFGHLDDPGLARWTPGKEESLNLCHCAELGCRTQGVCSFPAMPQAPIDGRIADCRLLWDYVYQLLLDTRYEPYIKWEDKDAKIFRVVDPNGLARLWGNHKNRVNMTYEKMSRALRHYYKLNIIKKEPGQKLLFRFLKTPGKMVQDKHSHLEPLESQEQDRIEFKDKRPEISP
# In short: as §1
# [16] = target: T11, ELF5 (Homo sapiens, UniProt Q9UKW6-2 1-255); details: protein: recombinant; tags: N-terminal GST; dsDNA, one strand shown
# T11 sequence: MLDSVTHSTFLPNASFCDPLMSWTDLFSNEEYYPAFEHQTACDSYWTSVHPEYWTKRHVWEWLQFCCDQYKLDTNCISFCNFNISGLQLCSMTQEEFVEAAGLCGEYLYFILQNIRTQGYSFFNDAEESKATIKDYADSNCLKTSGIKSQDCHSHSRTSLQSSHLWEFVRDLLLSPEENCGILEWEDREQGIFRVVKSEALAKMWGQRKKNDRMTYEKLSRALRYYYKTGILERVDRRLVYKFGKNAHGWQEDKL
# In short: as §1
# [17] = target: T12, ETV3 (Homo sapiens, UniProt P41162-2 1-143); details: protein: recombinant; tags: N-terminal GST; dsDNA, one strand shown
# T12 sequence: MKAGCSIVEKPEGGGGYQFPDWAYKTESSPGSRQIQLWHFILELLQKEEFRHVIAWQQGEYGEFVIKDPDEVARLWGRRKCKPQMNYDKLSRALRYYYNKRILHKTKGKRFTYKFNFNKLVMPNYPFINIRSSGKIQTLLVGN
# In short: as §1
# [18] = target: ETV6 (Homo sapiens, UniProt P41212 1-452); details: protein: recombinant; tags: N-terminal GST; dsDNA, one strand shown
# In short: as §1
# Chain of ETV5 (P41161 whole entry): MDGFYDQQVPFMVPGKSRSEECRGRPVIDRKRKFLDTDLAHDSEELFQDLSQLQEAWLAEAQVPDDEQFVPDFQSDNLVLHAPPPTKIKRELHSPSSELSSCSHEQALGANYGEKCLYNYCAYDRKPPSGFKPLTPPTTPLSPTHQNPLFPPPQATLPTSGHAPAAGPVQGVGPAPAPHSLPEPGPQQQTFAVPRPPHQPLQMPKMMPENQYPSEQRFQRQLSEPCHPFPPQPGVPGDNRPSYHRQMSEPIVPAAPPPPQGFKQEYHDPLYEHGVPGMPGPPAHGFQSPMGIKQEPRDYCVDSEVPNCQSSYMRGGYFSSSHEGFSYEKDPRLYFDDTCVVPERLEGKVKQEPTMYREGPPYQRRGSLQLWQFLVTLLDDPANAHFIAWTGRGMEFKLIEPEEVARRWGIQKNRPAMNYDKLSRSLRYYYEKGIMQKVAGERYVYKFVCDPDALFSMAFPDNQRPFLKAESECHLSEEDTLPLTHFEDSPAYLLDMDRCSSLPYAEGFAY
# Chain of ETV1 (P50549 whole entry): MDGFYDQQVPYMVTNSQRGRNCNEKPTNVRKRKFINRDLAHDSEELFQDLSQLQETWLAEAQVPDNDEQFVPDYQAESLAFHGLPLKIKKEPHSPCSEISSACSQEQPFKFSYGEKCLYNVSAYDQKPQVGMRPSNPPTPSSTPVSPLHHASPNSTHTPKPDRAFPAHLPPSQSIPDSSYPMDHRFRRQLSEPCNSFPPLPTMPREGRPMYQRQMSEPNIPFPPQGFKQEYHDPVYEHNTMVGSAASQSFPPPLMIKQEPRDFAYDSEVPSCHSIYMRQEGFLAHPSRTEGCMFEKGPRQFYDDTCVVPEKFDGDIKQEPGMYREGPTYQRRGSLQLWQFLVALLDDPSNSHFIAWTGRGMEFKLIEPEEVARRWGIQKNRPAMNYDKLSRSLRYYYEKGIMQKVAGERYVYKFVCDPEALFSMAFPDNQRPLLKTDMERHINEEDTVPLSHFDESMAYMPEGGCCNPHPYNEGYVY
# Chain of ELF4 (Q99607 whole entry): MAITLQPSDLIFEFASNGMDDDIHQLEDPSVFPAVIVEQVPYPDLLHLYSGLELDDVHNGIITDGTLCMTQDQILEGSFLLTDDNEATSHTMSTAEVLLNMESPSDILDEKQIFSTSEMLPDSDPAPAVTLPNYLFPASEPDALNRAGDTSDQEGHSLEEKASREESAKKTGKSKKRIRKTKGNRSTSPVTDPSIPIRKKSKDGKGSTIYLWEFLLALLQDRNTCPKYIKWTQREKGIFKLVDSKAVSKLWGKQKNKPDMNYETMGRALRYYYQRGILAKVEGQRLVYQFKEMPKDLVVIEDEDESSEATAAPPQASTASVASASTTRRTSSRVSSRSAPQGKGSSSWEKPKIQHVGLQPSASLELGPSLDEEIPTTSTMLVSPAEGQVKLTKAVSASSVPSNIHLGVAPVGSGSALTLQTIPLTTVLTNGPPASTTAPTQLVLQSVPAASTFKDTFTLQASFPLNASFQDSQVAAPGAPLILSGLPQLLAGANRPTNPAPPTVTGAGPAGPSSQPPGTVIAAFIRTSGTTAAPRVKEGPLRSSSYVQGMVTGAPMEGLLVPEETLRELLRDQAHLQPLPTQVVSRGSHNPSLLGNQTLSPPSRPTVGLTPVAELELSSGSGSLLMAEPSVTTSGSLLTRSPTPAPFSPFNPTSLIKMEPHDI
# Chain of ETV6 (P41212 whole entry): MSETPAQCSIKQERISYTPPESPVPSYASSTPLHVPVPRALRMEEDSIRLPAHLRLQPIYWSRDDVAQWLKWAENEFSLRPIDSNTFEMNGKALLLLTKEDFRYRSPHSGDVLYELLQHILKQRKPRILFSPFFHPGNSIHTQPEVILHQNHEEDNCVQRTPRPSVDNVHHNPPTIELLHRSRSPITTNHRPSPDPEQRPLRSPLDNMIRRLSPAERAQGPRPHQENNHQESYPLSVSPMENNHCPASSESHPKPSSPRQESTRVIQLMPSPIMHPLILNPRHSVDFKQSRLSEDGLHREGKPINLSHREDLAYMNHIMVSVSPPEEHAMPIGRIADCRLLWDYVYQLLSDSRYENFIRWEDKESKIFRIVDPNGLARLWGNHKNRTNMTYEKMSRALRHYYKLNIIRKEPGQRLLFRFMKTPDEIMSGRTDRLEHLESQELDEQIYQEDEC
# Chain of CRX (O43186 whole entry): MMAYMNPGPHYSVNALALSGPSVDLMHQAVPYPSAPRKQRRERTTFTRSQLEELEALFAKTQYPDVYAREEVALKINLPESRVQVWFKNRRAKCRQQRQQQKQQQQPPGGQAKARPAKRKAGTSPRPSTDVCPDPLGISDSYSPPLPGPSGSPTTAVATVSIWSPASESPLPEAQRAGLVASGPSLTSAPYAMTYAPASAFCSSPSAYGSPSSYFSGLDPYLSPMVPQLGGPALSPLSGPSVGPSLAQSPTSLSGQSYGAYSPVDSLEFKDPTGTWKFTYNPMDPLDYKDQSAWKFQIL
# Chain of HSF1 (Q00613 whole entry): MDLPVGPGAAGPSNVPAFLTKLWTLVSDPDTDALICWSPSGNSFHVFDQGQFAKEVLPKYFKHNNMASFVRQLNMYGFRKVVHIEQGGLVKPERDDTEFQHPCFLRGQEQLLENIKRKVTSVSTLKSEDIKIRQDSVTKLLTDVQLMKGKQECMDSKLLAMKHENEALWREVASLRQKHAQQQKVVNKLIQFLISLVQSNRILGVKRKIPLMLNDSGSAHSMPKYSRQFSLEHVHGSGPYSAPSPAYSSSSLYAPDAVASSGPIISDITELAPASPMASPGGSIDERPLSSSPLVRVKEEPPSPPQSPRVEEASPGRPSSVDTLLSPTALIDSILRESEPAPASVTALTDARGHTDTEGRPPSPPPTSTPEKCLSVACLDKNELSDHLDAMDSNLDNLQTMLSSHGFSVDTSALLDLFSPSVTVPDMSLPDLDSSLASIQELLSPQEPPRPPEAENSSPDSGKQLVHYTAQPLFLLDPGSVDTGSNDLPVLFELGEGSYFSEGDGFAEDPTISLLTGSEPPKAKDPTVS
sequence,measurement,setting,value
CTGATA,binding signal,[1],"1.14 fold enrichment (6-mer frequency, TF over GST control)"
same,binding signal,[2],"1.18 fold enrichment (6-mer frequency, TF over GST control)"
same,binding signal,[3],"1.18 fold enrichment (6-mer frequency, TF over GST control)"
same,binding signal,[4],"1.11 fold enrichment (6-mer frequency, TF over GST control)"
same,binding signal,[5],"1.19 fold enrichment (6-mer frequency, TF over GST control)"
same,binding signal,[6],"1.35 fold enrichment (6-mer frequency, TF over GST control)"
same,binding signal,[7],"1.15 fold enrichment (6-mer frequency, TF over GST control)"
same,binding signal,[8],"1.13 fold enrichment (6-mer frequency, TF over GST control)"
same,binding signal,[9],"1.26 fold enrichment (6-mer frequency, TF over GST control)"
same,binding signal,[10],"1.13 fold enrichment (6-mer frequency, TF over GST control)"
same,binding signal,[11],"1.16 fold enrichment (6-mer frequency, TF over GST control)"
same,binding signal,[12],"1.21 fold enrichment (6-mer frequency, TF over GST control)"
same,binding signal,[13],"1.17 fold enrichment (6-mer frequency, TF over GST control)"
same,binding signal,[14],"1.15 fold enrichment (6-mer frequency, TF over GST control)"
same,binding signal,[15],"1.08 fold enrichment (6-mer frequency, TF over GST control)"
same,binding signal,[16],"1.2 fold enrichment (6-mer frequency, TF over GST control)"
same,binding signal,[17],"1.26 fold enrichment (6-mer frequency, TF over GST control)"
same,binding signal,[18],"1.06 fold enrichment (6-mer frequency, TF over GST control)"
